# Target: TEAD3
# Experiment: pooled miR-30 sensor sort-seq; sequence = guide strand
# Conditions: shRNA
# Also: reference of the scale not given here.
row,Sequence,sensor-assay potency score (higher = more potent)
1,TTCTCTACCACCTGTTTGCCAA,-0.68
2,TTCTCGTCCGAGTCTTCCCCGT,-0.997
3,TTGAGGTCGGCCCAGAACTTGA,-1.66
4,TTTAATATAGCGTGCAATCAAC,-1.47
5,TTGATCATGTACTCGCACATGG,0.181
6,TATGCAAACAGTGAGGACCTTC,-0.217
7,TACTCCCGCACCTTCTTCCGAG,-0.896
8,TTTGCCAAAGGAGCACACCTTG,-1.16
9,TTGTTCTGCAGGACACTGGCAG,-0.245
10,TCTGACAGGATGATCTTCCGCC,0.971

# Target: TECPR1
# Experiment: as above
# Conditions: shRNA
row,Sequence,sensor-assay potency score (higher = more potent)
1,TTCCACGGTATCTTCTGCGGTC,-0.344
2,TTGAGGTCAATATTGGTCCAGG,-0.869
3,TGTGGTACCAGCAGTCACCGGC,0.193
4,TCACCAACCATCTCAATCCAAC,-1.66
5,TATGAGGCAGGGAAGTCGCTGG,-0.217
6,TTGGTCTCGTTCAGCACTGGGA,-0.998
7,TAGATGTTACTGGTGCTGCTGG,-0.642
8,TTGTCTTTCGTGTAGGTGGCGG,-0.464
9,TTCCACTTCTTGTCTTTCGTGT,0.613
10,TTGTTGGACACGTGCTCCCAGC,-1.68
11,TTCTTGTCTTTCGTGTAGGTGG,-0.581

# Target: TEF
# Experiment: as above
# Conditions: shRNA
row,Sequence,sensor-assay potency score (higher = more potent)
1,TTCTTCTTGCGTCTTGTCCAGT,-0.866
2,TACTTGGACACGATGGTCTTGC,-0.169
3,TCATCCTTCTGCTCGTCGGGGA,0.16
4,TATGGGATGGTCTTGTCCCAGA,-1.26
5,TTTAGCTGCCACGTTGTTCTTC,-0.221
6,TTGTCCAGTACTTTTCATCCTT,0.089
7,TAGACTAGGTGTCTTGCCCTGC,-0.327
8,TTGGTGACTCTAGACTAGGTGT,0.324
9,TTGCGTCTTGTCCAGTACTTTT,-1.72
10,TAGCTCTGCTACAGGCAGCAGC,-0.912

# Target: TELO2
# Experiment: as above
# Conditions: shRNA
row,Sequence,sensor-assay potency score (higher = more potent)
1,TAGTTGAGGGCATAGAACTGTG,-0.752
2,TTTCTCAGCCACGTCCGCCAGC,-1.03
3,TTCATCAGCCGGAAGCTGGGGC,0.0431
4,TAGGCATCGATGTGGAAGCGAA,-1.36
5,TTGCCCAGCAGCGTCTCCCGGA,-1.12
6,TTGGAGAGAGTCCACAACCGCC,-1.23
7,TGTAAGAACAGAAGCTTCTGGG,0.738
8,TCCATCAGCACTGCCAGCCGGC,-1.21
9,ATCATCGCTGTCCAGGTCCGAG,-1.37
